Measurements from PubChem BioAssay AID2073 (Sanford-Burnham Center for Chemical Genomics, 2009).
In all, about 290,000 compounds went through this assay and about 570 (0.2%) were called active. Inconclusive results (about 1%) are left out. No stated cut-off is given here; in the data, active means inhibition mostly above about 51% (no sharp cut-off); inconclusive means no clear call, values can overlap the other calls; inactive means mostly below about 53%. The full list was thinned out, with actives kept by preference.

Target: Voltage-dependent N-type calcium channel subunit alpha-1B (Homo sapiens) (UniProt Q00975)
Sequence (Q00975 whole entry, looked up): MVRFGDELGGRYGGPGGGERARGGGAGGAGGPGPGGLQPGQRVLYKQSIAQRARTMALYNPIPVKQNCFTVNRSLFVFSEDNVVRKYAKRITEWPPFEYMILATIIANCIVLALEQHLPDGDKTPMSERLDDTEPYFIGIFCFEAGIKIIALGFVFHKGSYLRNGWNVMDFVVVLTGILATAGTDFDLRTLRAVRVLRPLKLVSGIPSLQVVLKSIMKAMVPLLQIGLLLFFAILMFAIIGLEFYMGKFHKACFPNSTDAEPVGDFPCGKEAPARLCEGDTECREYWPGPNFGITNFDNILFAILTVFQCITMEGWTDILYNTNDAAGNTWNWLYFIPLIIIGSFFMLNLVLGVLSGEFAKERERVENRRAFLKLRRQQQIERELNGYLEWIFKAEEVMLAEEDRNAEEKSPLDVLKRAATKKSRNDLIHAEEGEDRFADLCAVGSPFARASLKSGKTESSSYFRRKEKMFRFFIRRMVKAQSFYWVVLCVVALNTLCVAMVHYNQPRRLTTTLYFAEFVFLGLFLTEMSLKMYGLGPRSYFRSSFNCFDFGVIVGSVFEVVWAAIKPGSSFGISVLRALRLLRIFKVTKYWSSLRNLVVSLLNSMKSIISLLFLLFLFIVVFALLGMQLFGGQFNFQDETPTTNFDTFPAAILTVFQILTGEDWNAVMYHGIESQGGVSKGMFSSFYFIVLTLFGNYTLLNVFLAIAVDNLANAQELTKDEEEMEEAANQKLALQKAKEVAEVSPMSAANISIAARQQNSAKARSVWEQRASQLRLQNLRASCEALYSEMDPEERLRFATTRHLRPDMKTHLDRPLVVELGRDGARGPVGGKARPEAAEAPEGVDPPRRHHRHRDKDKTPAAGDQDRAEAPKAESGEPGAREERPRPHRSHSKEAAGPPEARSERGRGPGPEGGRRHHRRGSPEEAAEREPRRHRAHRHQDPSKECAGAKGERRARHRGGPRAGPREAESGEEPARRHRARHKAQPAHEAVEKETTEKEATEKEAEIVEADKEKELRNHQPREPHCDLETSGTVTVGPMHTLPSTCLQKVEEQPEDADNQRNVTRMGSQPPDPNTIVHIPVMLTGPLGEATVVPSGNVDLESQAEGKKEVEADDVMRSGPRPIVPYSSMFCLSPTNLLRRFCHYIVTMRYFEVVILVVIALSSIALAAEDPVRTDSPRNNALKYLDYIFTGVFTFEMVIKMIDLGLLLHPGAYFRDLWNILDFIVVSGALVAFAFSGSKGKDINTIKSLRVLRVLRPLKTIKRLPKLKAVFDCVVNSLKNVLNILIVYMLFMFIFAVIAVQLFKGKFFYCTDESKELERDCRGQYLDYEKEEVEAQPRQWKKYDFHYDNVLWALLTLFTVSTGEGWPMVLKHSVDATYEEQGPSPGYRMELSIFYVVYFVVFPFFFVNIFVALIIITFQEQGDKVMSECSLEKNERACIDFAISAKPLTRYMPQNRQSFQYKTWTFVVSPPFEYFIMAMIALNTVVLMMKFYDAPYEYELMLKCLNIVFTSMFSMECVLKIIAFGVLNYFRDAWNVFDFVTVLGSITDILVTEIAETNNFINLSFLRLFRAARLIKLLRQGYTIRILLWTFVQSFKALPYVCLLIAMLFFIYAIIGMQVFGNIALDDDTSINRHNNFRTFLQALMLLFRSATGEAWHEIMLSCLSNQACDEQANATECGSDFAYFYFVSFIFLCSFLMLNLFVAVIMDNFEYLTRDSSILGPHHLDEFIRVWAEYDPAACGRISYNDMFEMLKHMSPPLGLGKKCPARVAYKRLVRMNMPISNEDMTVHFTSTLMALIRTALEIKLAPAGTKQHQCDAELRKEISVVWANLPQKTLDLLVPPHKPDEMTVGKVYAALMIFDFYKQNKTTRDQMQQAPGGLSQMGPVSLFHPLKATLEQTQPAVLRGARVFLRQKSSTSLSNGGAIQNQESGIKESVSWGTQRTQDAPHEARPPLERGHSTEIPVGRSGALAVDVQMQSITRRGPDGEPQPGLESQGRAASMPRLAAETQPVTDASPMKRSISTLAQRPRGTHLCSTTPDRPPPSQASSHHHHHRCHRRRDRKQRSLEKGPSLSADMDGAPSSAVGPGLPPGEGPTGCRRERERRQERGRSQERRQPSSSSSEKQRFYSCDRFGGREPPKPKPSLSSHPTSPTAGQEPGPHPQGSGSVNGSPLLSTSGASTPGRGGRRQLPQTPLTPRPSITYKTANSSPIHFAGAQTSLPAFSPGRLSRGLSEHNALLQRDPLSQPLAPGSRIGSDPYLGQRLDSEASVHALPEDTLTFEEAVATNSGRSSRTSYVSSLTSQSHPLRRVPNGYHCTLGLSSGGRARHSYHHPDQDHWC
Assay: inhibitors of Mint1-CaV2.2 protein interaction, biochemical, HTRF (AID 2073)
Settings: at 20 µM, stronger effect = higher value
[1] = measured here: average of repeat tests

SMILES	inhibition	inhibition [1] [%]
O=C(NCc1ccc(F)cc1)C1CCCN1C(=O)Nc1cccc(F)c1 (stereo not given)	8.7% (inactive)	
O=S(=O)(NCC1CCCO1)c1ccc(Oc2ccccc2)cc1 (stereo not given)	8.9% (inactive)	
COc1ccc(C(=O)/C=C/C(=O)N(CC(=O)NC2CCCCC2)Cc2ccccc2OC)c(O)c1	11.5% (inactive)	
CCc1cccc(CC)c1NC(=O)c1cccc(N)c1	2.5% (inactive)	
COc1ccc(N2C(=O)C(Cl)=C(N3CCCC3)C2=O)cc1	19.5% (inactive)	
CCOc1ccc(C(CCc2ccccc2)NC(=O)c2ccccc2F)cc1OCC (stereo not given)	5.7% (inactive)	
O=C(O)C(Cc1c[nH]c2ccccc12)NS(=O)(=O)c1ccc(Br)cc1 (stereo not given)	-0.4% (inactive)	
CC(C)Cn1c(N)c(C(=O)COC(=O)c2cc(-c3ccco3)nc3ccccc23)c(=O)n(C)c1=O	19.7% (inactive)	
Cc1ccc(C)c(NC(=O)CSc2nc3ccc(N4C(=O)c5ccccc5C4=O)cc3s2)c1	-0.7% (inactive)	
Cc1ccccc1CN(c1ccc(C(=O)NCc2ccccn2)cc1)S(C)(=O)=O	-3.2% (inactive)	
Cc1[nH]c2ccccc2c1/C=N/Nc1nncn1N	-14.7% (inactive)	
O=C(Nc1cccc(NC(=O)c2sc3ccccc3c2Cl)c1)c1ccco1	12.7% (inactive)	
Nc1cc([N+](=O)[O-])ccc1O	2.9% (inactive)	
CCCCc1[nH]nc2c1C1(C(=O)N(CC)c3ccccc31)C(C#N)=C(N)O2 (stereo not given)	-5.8% (inactive)	
O=Cc1cccn1-c1cccnc1	8.9% (inactive)	
CC(=O)C1(C)OC(N)=C(C#N)C(c2ccccc2)C1(C#N)C#N (stereo not given)	48% (inactive)	
O=c1[nH]c2ccccc2c2nc3ccccn3c12	23.2% (inactive)	
CCCOc1ccc(/C=C2\SC(N)=NC2=O)cc1OC	-3% (inactive)	
CCCCOc1ccc(-c2cc(C(F)(F)F)c(C#N)c(SCC(=O)O)n2)cc1	60.7% (active)	

SMILES	inhibition	inhibition [1] [%]
CC1(C)CC2CC(C)(CN2C(=S)Nc2ccccc2)C1 (stereo not given)	12.7% (inactive)	
Cc1cc(=O)c2ccc(Cl)cc2[nH]1	0.7% (inactive)	
COc1ccc(C2CC(=O)N3CN(c4ccc(C)c(Cl)c4)CSC3=C2C#N)cc1 (stereo not given)	80.8% (inactive)	11.1
Cc1cc(C)c2c(c1)NC(c1cc3c(cc1Br)OCO3)C1CC=CC21 (stereo not given)	12.6% (inactive)	
COc1ccc2c(n1)Sc1nc3ccccc3nc1N2	78.9% (active)	
Cc1c(Cl)sn(-c2ccc(Cl)cc2)c1=O	79.2% (active)	
CCOc1ccccc1N1CSC2=C(C#N)C(c3c(OC)ccc4ccccc34)CC(=O)N2C1 (stereo not given)	72.9% (inactive)	9.7
O=C(Nc1ccc(N2CCOCC2)cc1Cl)C1CCN(C(=O)OCc2ccccc2)CC1	-2.8% (inactive)	
COc1ccc(-c2cc3c(=O)n(CC(=O)Nc4cccc(Cl)c4)ncn3n2)cc1	39.6% (inactive)	
Cc1c(CCO)c(=O)n2c([nH]c3ccccc32)c1C#N	-2.7% (inactive)	
CCCCCCCNC(=O)CC(NS(=O)(=O)c1ccc(NC(C)=O)cc1)C(C)C (stereo not given)	1.5% (inactive)	
CC1(C)Cc2c(c(-c3ccco3)nc3sc4c(NCCCO)ncnc4c23)CO1	5.3% (inactive)	
Cc1ccsc1/C=C/C1=Cc2c(sc(NC(=O)CSc3n[nH]c(N)n3)c2C#N)C(C)(C)C1	20.6% (inactive)	
Brc1ccc(C2=Nc3cccc4cccc(c34)N2)o1	-20.5% (inactive)	
CCn1cc(C(=O)O)c(=O)c2cc(F)c(N3CCN(C(=S)NC(=O)c4ccccc4)CC3)cc21	-5.6% (inactive)	
CCn1cc(C(=O)Nc2ccc(F)c(F)c2)cn1	8.5% (inactive)	
N#CC1=C2SCN(c3ccccc3)CN2C(=O)CC1c1cccs1 (stereo not given)	74% (inactive)	42.2
Cc1ccc(C(=O)NCCCN2CCOCC2)cc1Cl	4.3% (inactive)	
COc1ccc(OC)c(C2CC(=O)N3CN(c4cccc(Cl)c4)CSC3=C2C#N)c1 (stereo not given)	37.5% (inactive)	

SMILES	inhibition	inhibition [1] [%]
COc1ccc(-c2cc(C(F)(F)F)c(C#N)c(SCC(=O)O)n2)cc1	22% (inactive)	
O=C(/C=C/c1ccco1)c1ccc(NC(=O)C23CC4CC(CC(C4)C2)C3)cc1	67.9% (active)	
CSc1nc(N(CCO)CCO)c2sc3nc(-c4ccco4)c4c(c3c2n1)CCC4	72.4% (active)	
O=[N+]([O-])c1ccc(N/N=C/c2sc(N3CCOCC3)nc2-c2ccccc2)c(S(=O)(=O)Nc2ccccc2Cl)c1	30.5% (inactive)	
Cc1ccc(C)c(SCC(=O)NC(=O)Nc2ccc3c(c2)OCCO3)c1	1.2% (inactive)	
Cc1ccc(-c2cnn(-c3cccc([N+](=O)[O-])c3)c2N)cc1	22.4% (inactive)	
Cc1ccc(/C=C/C(=O)NCC2COc3ccccc3O2)o1 (stereo not given)	72.5% (active)	
O=C(NN1C(=O)C2C(C1=O)C1C=CC2C12CC2)c1ccncc1 (stereo not given)	6% (inactive)	
CCOC(=O)c1c(N2C(=O)C3CC(C)=C(C)CC3C2=O)sc(C)c1C (stereo not given)	-2.7% (inactive)	
CC(C)(C)c1ccc(C(=O)N/N=C/c2ccc(OCCCF)cc2)cc1	21.6% (inactive)	
COc1ccc2c(Cl)c(C(=O)NN)sc2c1	8.1% (inactive)	
CCc1ccc2[nH]c(=O)c(C(c3nnnn3CC3CCCO3)N3CCCc4ccccc43)cc2c1 (stereo not given)	73% (inactive)	15.4
O=C(/C=C/c1ccccc1)N1CCN(S(=O)(=O)c2ccc(F)cc2)CC1	-4.1% (inactive)	
O=c1nc2c(O)cccn2c2c1c(=O)[nH]c1ccccc12	66.4% (active)	
Cc1ccc(NC(=O)NC(=O)CSc2nnnn2C)c(C)c1	-7.8% (inactive)	
Cc1ccc(-n2nnnc2SCC(=O)Nc2sccc2C#N)cc1	0% (inactive)	
Cn1c(=O)c(C(=O)COC(=O)c2cc(-c3ccco3)nc3ccccc23)c(N)n(Cc2ccccc2)c1=O	55.8% (active)	
CCCSCCCNC(=O)c1cc2c(s1)CS(=O)(=O)C2	2% (inactive)	
